Source: PubChem BioAssay (EPA / NIEHS)
The source made the active and inactive calls. How the source made its calls: active means hit-call score of the fitted dose curve at least 0.9, where 1 is the maximum; inactive means score below 0.9.

Assay: ATG_PBREM_CIS: Attagene CIS-FACTORIAL HepG2 Assay for human Phenobarbital-responsive Enhancer Module (PBREM) (AID 2282955)
Settings: HepG2 PBREM cis-reporter, Attagene multiplexed transcription; actives raise or lower the signal
Outline: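 HepG2 cells transiently transfected with multiple cis-regulated reporter transcription units; endogenous factor activity at the PBREM element measured as reporter mRNA 24 h after dosing, via RT-PCR and capillary electrophoresis of fluorescent fragments; bidirectional fitting versus DMSO.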

| Compound | outcome | AC50 |
| --- | --- | --- |
| ON=C1CCCCC1 | inactive |  |
| COc1ccc(COC(C)=O)cc1 | inactive |  |
| Nc1ccc(NCCO)c([N+](=O)[O-])c1 | inactive |  |
| CCCCSCCCC | inactive |  |
| N#Cc1ccc(CC(=O)c2cccc(C(F)(F)F)c2)cc1 | inactive |  |
| NCCNc1cccc2ccccc12 | inactive |  |
| CCOC(=O)C1OC1c1ccccc1 (stereo not given) | inactive |  |
| [O-]n1ccccc1=S.[O-]n1ccccc1=S.[Zn+2] | inactive |  |
| CC1=NN(c2ccc(S(=O)(=O)O)cc2)C(=O)C1 | inactive |  |
| CC1(C)CCC[C@]2(C)[C@H]3CCO[C@]3(C)CC[C@@H]12 | inactive |  |
| C=CCOC(=O)CCCCCC | inactive |  |
| C1=CC2C3C=CC(C3)C2C1 (stereo not given) | inactive |  |
| CC(C)(N=C=O)c1cccc(C(C)(C)N=C=O)c1 | inactive |  |
| CCCC(=O)OC(C)(C)Cc1ccccc1 | inactive |  |
| C=CCCC(=O)/C=C/C1C(C)=CCCC1(C)C (stereo not given) | inactive |  |
| CCCCCCC(CO)CCCC (stereo not given) | inactive |  |
| CCCSc1ccc2nc(NC(=O)OC)[nH]c2c1 | inactive |  |
| CCCC(=O)c1ccccc1 | inactive |  |
| CN1CCOCC1 | inactive |  |
| C#CC(C)(O)CC(C)C (stereo not given) | inactive |  |
| CCOC(=O)C(C#N)=C(c1ccccc1)c1ccccc1 |  | 2.07 µM (active) |
| Cc1occc(=O)c1OC(=O)C(C)C | inactive |  |
| C=C[Si]1(C)O[Si](C)(C=C)O[Si](C)(C=C)O[Si](C)(C=C)O1 (stereo not given) | inactive |  |
| CC1=CC[C@@]23C[C@@H]1C(C)(C)[C@@H]2CC[C@H]3C | inactive |  |
| Cc1ccc(-c2ccccc2)cc1 | inactive |  |
